Laboratory results: publication PMC5540273 (PLoS ONE, 2017)

Experiments:
Conditions in all cases: concentration: 1 μM, replicates: in singlicate; n = 1
[1] = tested on: PIM1
[2] = tested on: PIM2
[3] = tested on: PIM3
[4] = tested on: PIP5K1A
[5] = tested on: PIP5K1C
[6] = tested on: PIP5K2B
[7] = tested on: T1, PIP5K2C
T1 construct: gene PIP4K2C

[8] = tested on: T2, PKAC-alpha
T2 construct: gene PRKACA

[9] = tested on: T3, PKAC-beta
T3 construct: gene PRKACB

[10] = tested on: PKMYT1
[11] = tested on: PKN1
[12] = tested on: PKN2
[13] = tested on: PLK1
[14] = tested on: PLK2
[15] = tested on: PLK3
[16] = tested on: PLK4
[17] = tested on: PRKCD
[18] = tested on: PRKCE
[19] = tested on: PRKCH
[20] = tested on: PRKCI
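Note: KINOMEscan kinase panel screen.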

SMILES	%Inh [1]	%Inh [2]	%Inh [3]	%Inh [4]	%Inh [5]	%Inh [6]	%Inh [7]	%Inh [8]	%Inh [9]	%Inh [10]	%Inh [11]	%Inh [12]	%Inh [13]	%Inh [14]	%Inh [15]	%Inh [16]	%Inh [17]	%Inh [18]	%Inh [19]	%Inh [20]
Cc1ccccc1-n1cnc2c(N)ncnc21 [SKF-97510]	0%	0%	2%	0%	0%	0%	0%	10%	0%	0%	0%	0%	0%	0%	0%	0%	0%	0%	0%	0%
Cl.c1ccc(-c2n[nH]cc2-c2ccnc(-c3ccc(CN4CCOCC4)cc3)c2)nc1 [GW776245]	13%	13%	15%	0%	27%	30%	0%	10%	13%	0%	0%	0%	17%	0%	4%	0%	11%	0%	0%	48%
Cc1ccc(C(=O)Nc2ccc(Nc3ccnc4cc(-c5ccccn5)ccc34)cc2O)cc1.Cl [GW440146]	16%	0%	12%	35%	0%	11%	31%	0%	8%	0%	0%	0%	0%	0%	0%	10%	0%	0%	24%	5%
COC(=O)c1c(-c2ccccc2)c2cc(C(=O)O)ccc2c(=O)n1Cc1ccccc1	0%	0%	0%	18%	17%	22%	13%	0%	24%	0%	0%	0%	0%	12%	0%	11%	0%	0%	4%	0%
CCCc1ccc(S(=O)(=O)NC2CCN(c3ccnc(Nc4ccc(F)cc4)n3)C2)cc1 (stereo not drawn) [GSK1379715]	0%	0%	0%	19%	42%	10%	47%	81%	0%	12%	7%	0%	0%	0%	0%	0%	0%	17%	11%	0%
COc1cc2ncn(-c3cc(OCC4CCCO4)c(C(N)=O)s3)c2cc1OC (stereo not drawn) [GSK204607]	17%	0%	0%	6%	84%	9%	33%	0%	0%	0%	0%	0%	98.9%	99.4%	98.3%	0%	0%	2%	0%	100%
CC(=O)Nc1nc2cnc(Nc3cc(NC(=O)c4cccc(CCC#N)c4)ccc3C)nc2s1	5%	19%	9%	13%	0%	45%	4%	15%	0%	0%	12%	0%	0%	8%	14%	9%	8%	0%	0%	32%
Cc1ccc(NC(=O)Nc2cc(C(C)(C)C)nn2-c2ccccc2)cc1 [GSK1014915]	0%	0%	0%	0%	29%	12%	3%	0%	0%	14%	53%	0%	0%	0%	0%	0%	0%	0%	5%	28%
CCn1c(-c2cccnc2O)nc2cnccc21 [SB-736715]	0%	0%	0%	0%	0%	0%	19%	4%	0%	0%	0%	0%	0%	0%	0%	0%	2%	3%	0%	0%
COc1ccc(Nc2nccc(NCCNC(=O)Nc3ccccc3F)n2)cc1 [GSK1379901]	0%	0%	0%	35%	33%	14%	56%	0%	0%	4%	16%	0%	0%	0%	0%	0%	0%	19%	19%	23%
CC1=C(C(=O)Nc2cc3cn[nH]c3cc2F)C(c2ccc(C(F)(F)F)cc2)CC(=O)N1 (stereo not drawn) [GSK429286]	0%	0%	0%	0%	10%	17%	11%	45%	60%	17%	56%	0%	0%	0%	0%	0%	0%	0%	0%	19%
Cc1cc(N2Cc3ccccc3C2)nc(Nc2ccc(S(=O)(=O)N3CCOCC3)cc2)n1.Cl [GSK1669917]	14%	0%	0%	0%	75%	10%	0%	0%	0%	21%	0%	0%	0%	8%	0%	0%	0%	3%	10%	17%
Cc1c(O)cccc1Nc1ccnc2ccc(C(F)(F)F)cc12.Cl [GW466413]	8%	0%	0%	32%	11%	0%	30%	0%	3%	39%	0%	0%	0%	0%	0%	0%	0%	0%	28%	0%
COc1cc(Nc2nccc(N3CCC(NC(=O)Nc4cc(C)ccc4C)C3)n2)cc(OC)c1OC (stereo not drawn) [GSK1379762]	0%	0%	0%	0%	21%	16%	70%	5%	0%	0%	41%	0%	0%	0%	0%	28%	0%	0%	7%	33%
O=C1NC(=O)C(N2CCc3ccccc32)=C1c1ccccc1Cl [SB-373598]	0%	9%	7%	0%	29%	35%	1%	22%	39%	11%	0%	13%	14%	0%	0%	12%	19%	3%	30%	0%
Cc1cccc(-c2cc(Nc3ccncc3)c3ccccc3n2)n1 [GSK223675]	23%	0%	19%	0%	25%	4%	8%	0%	0%	0%	46%	0%	1%	0%	0%	2%	0%	0%	0%	17%
COc1ccc(C2=C(Nc3cccc(C(=O)O)c3)C(=O)NC2=O)cc1 [SB-390765]	5%	6%	11%	13%	4%	16%	0%	12%	25%	0%	18%	7%	21%	48%	21%	2%	5%	25%	4%	47%
COc1ccccc1CNC(=O)c1cc(C(=O)c2ccccc2C)c[nH]1 [GSK364507]	0%	0%	0%	0%	26%	8%	25%	0%	0%	0%	0%	0%	0%	0%	0%	100%	0%	1%	6%	3%
Fc1cccc(COc2nnc(-c3ccc4c(c3)CCO4)o2)c1	11%	8%	0%	31%	6%	29%	10%	0%	0%	11%	0%	0%	0%	9%	11%	12%	12%	0%	0%	0%
Cc1nnc(-c2ccc3occ(-c4ccc(S(C)=O)cc4)c3c2)[nH]1 (stereo not drawn)	32%	58%	35%	0%	63%	35%	61%	9%	0%	21%	0%	0%	0%	14%	7%	11%	13%	7%	0%	0%
O=C(Nc1n[nH]c2cc(-c3cccc(F)c3F)ccc12)C1CC1 [SB-733894]	8%	0%	32%	0%	0%	0%	0%	0%	0%	40%	39%	6%	0%	26%	13%	22%	7%	0%	0%	21%
